Screens deposited in PubChem by National Center for Advancing Translational Sciences (NCATS).
The full list was thinned out, with hits kept by preference.
LmPK inh – blocks Leishmania mexicana pyruvate kinase activity; Q27686; purified LmPK, Kinase-Glo ATP luminescence, 1 h; Potency, µM (titrated, usually from 57.5 µM), usual class: inhibitors; 0.37% of 290,000 active
Target sequence (Q27686 whole entry, looked up): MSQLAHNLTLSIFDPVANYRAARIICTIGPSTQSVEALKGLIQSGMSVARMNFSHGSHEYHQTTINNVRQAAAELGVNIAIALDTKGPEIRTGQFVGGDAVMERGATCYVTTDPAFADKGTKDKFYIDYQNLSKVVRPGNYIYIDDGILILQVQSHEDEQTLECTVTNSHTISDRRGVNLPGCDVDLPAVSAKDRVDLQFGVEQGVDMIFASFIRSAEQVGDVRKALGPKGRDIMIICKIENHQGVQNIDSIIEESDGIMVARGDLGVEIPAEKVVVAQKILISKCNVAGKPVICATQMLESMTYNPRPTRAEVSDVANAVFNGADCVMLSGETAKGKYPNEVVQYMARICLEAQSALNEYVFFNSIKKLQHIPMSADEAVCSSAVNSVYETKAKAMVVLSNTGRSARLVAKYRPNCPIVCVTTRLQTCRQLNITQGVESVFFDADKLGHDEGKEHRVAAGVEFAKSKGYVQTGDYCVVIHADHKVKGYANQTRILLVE
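In 50 mM imidazole pH 7.2 with 7 mM MgCl2, LmPK (0.1 nM) turned over PEP (0.5 mM) and ADP (0.1 mM) for 1 h at room temperature. Luciferase read-out of ATP.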
Shiga inhibitor – Shiga toxin inhibition | Vero cells, Shiga toxin protein synthesis inhibition reporter | 9.2% of 290,000 active | inhibition, % at 38.7 µM; in the data active = inhibition mostly above about 28%, no sharp cut-off; inactive = mostly below about 43%
CHX counter – counter-screen hit for Shiga toxin inhibitors, cycloheximide | cell reporter, cycloheximide protein synthesis inhibition counterscreen | max response, % | 12% of 300,000 active | AID 2314; in the data active = max response mostly above about 13%, no sharp cut-off; inactive = mostly below about 14%; also: read at 38.3 µM for the half of the compounds with a filed dose
TbPYK inhibitor – blocks Trypanosoma brucei pyruvate kinase | 0.12% of 410,000 active | Q57TT1 | AID 624173 | Potency, µM (highest dose often 76.8 µM), usual class: inhibitors | TbPYK enzyme, Kinase-Glo Plus ATP luminescence, 45 min; also: nearly all actives have a fitted effect of over 50% in size
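ADP (130 uM final) triggers the TbPYK reaction after compound addition; incubation is 45 min at room temperature. Kinase-Glo Plus is then added and luminescence imaged. Normalized data are fitted to concentration-effect curves.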
Sm TGR inh – inhibitors of Schistosoma mansoni thioredoxin glutathione reductase. Q962Y6. purified TGR, DTNB reduction, TNB absorbance 405 nm. Potency, µM (top dose mostly 114 µM), actives largely listed as inhibitors. 3% of 360,000 active; also: nearly all actives have a fitted effect of over 60% in size
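Kinetic colorimetric format: TGR-catalysed, NADPH-driven DTNB reduction monitored via TNB absorbance. Enzyme dispensed at 20 nM; compound exposure 15 min at room temperature before reaction start.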
Giardia FBPA inh – inhibitors of Giardia lamblia fructose-1,6-bisphosphate aldolase; A8B2U2; purified Giardia FBPA; Potency, µM (series often up to 59.6 µM), hits mostly inhibitors; 0.71% of 290,000 active; also: nearly all actives have a fitted effect of over 55% in size
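40 nM FBPA preincubated 10 min at RT with compound (up to 57.5 uM final), then substrate plus GAPDH/TPI/NAD/arsenate coupling and diaphorase/resazurin added. Fluorescence read after 20 min at RT, 525/598 nm.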
Each line names hits and unclear results; the compound was inactive in the other large screens. Unless noted, calls follow the shape of the dose curve; as a rule, active = well fitted curve in the direction sought with a large enough effect; inconclusive = small, poorly fitted or top-dose-only effect, or another doubt; inactive = no such curve, though single readings can be large; an effect the other way counts as inactive or inconclusive.

COc1ccc(C(=O)N/C(=C\c2ccco2)C(=O)OCc2ccco2)cc1	Shiga inhibitor 93.2, CHX counter 33.9, Sm TGR inh 28.2µM
O=C(Nc1ccccc1)c1cccc(S(=O)(=O)NCc2ccco2)c1	Shiga inhibitor 52, CHX counter 50
CC1(C)CC(=O)C(N=Nc2ccc(S(=O)(=O)N3CCOCC3)cc2)=C(O)C1	Sm TGR inh 40µM
O=C1CCCCc2sc(Br)c([N+](=O)[O-])c2N1	Sm TGR inh 0.794µM
COc1ccc(OC)c(-c2nnc3n(Cc4ccc(C)cc4)c(=O)c4ccccc4n23)c1	none (no result: LmPK inh, Shiga inhibitor, CHX counter, Giardia FBPA inh)
COc1ccc(-c2nc3ccc([N+](=O)[O-])cc3o2)cc1	Shiga inhibitor active, CHX counter 39
COc1cccc(COC(=O)c2ccc(-c3nnn(Cc4cccc(OC)c4)n3)cc2)c1	none (no result: LmPK inh, Shiga inhibitor, CHX counter, Giardia FBPA inh)
Cc1ccc(NC(=O)c2ccc(NCc3ccco3)c([N+](=O)[O-])c2)cc1Cl	none
COc1cccc(CC(=O)Nc2ccc3nc(C)sc3c2)c1	CHX counter 30
O=C(N/N=C/c1ccc2c(c1)OCO2)c1cccc(NC(=O)c2ccccc2Cl)c1	Shiga inhibitor 48
CC(=O)Nc1cccc(NC(=O)COc2ccccc2C)c1	Shiga inhibitor 33, CHX counter 20
O=C(Nc1noc2ccccc12)c1ccc(F)cc1	TbPYK inhibitor inconclusive (no result: LmPK inh, Shiga inhibitor, CHX counter, Giardia FBPA inh)
O=C(c1ccco1)N1CCC2(CC1)CCN(c1ccccn1)CC2	none (no result: LmPK inh, Shiga inhibitor, CHX counter, Sm TGR inh)
CCCc1ccc2oc(C(=O)N3CCC(O)CC3)c(C)c2c1	Shiga inhibitor 70, CHX counter 44
NC(=O)C1CCCN(Cc2ccc3ccccc3c2)C1 (stereo not drawn)	none
COc1ccc(C(C)=O)cc1COC(=O)c1cccnc1Cl	Sm TGR inh 13µM
O=C(CN1C(=O)c2cccnc2Oc2ccc(Cl)cc21)NCCCc1ccccc1	none (no result: Giardia FBPA inh)
O=c1[nH]c2cc3c(cc2cc1CN(Cc1ccccc1)Cc1nnnn1Cc1ccco1)OCCO3	Sm TGR inh 8.9µM, Giardia FBPA inh inconclusive
CCOC(=O)c1ccc(-c2ccc(/C=C(\C#N)C(=O)NCC3CCCO3)o2)cc1 (stereo not drawn)	none
Cc1ccc(Cn2c(C3CCCN3c3nc(-c4cc(Cl)c(N)c(Cl)c4)cs3)nc3cc(C(=O)NCCCO)ccc32)cc1 (stereo not drawn)	none (no result: LmPK inh, Shiga inhibitor, CHX counter, Sm TGR inh, Giardia FBPA inh)
c1ccc2nc3c(nc2c1)c1ccccc1n3CCN1CCOCC1	Shiga inhibitor 42
O=C(c1ccco1)N1CCN(c2ccc(F)cc2)CC1	Shiga inhibitor 100 (no result: Sm TGR inh)
O=C1NC2CCCCN2C12CCN(CCCN1c3ccccc3CCc3ccc(Cl)cc31)CC2 (stereo not drawn)	none (no result: LmPK inh, Shiga inhibitor, CHX counter, Sm TGR inh, Giardia FBPA inh)
CCOC(=O)c1cccc(-c2ccc(C=O)o2)c1	Shiga inhibitor 116, CHX counter 47, Sm TGR inh 50µM
CN(CCCNC(=O)c1cccc(N2CCCC2=O)c1)c1ccccc1	CHX counter 16, Sm TGR inh inconclusive
CC(=O)Nc1ccc(NC(=O)CSc2nc3ccccc3nc2N2CCOCC2)cc1	none (no result: LmPK inh, Shiga inhibitor, CHX counter, Giardia FBPA inh)
CC(NC(=O)COC(=O)c1cccs1)c1ccccc1 (stereo not drawn)	CHX counter 12
Cc1ccccc1C(=O)NCCSc1ccccc1	CHX counter 32
CCCCn1c(SCc2nnc(-c3ccccc3)o2)nc2c1c(=O)n(C)c(=O)n2C	CHX counter 23.6
c1ccc(NCCCNc2ccccc2)cc1	CHX counter 11
O=C1CCC(=O)N1OCCCOc1ccc(Br)cc1Cl	CHX counter 30
O=C(CN(Cc1ccc(Br)cc1)S(=O)(=O)c1ccccc1)NCc1cccnc1	none
Nc1nc(-c2cccs2)c(-c2cccs2)s1	none
COc1ccccc1NC(=O)c1ccc2nc(C)sc2c1	Shiga inhibitor 82.6, CHX counter 46.2
O=C1NCCN(Cc2ccc(-c3ccccc3)cc2)C1CC(=O)N1CCN(CCO)CC1 (stereo not drawn)	none
CC(=O)c1ccc(NC(=O)CSc2nnc(-c3ccoc3C)n2Cc2ccccc2)cc1	Shiga inhibitor 31, CHX counter 24
C=CCNC(=O)c1scc2c1CCCC2	CHX counter 16
CCOC(=O)C1CCCN(C(=O)c2cc(S(=O)(=O)N(C)C)ccc2N2CCCC2)C1 (stereo not drawn)	none (no result: LmPK inh, Shiga inhibitor, CHX counter, Giardia FBPA inh)
Cc1cc(C)n(CC(=O)NC2CCCc3c2cnn3-c2ccc(C)c(C)c2)n1 (stereo not drawn)	Shiga inhibitor 54.4, CHX counter 38.1
COc1ncnc2c1oc1ccccc12	Shiga inhibitor 112, CHX counter 48
O=C(NC1=NCCS1)c1ccc(Cl)c(S(=O)(=O)N2CCCCCC2)c1	CHX counter 18
CC(NCCC1(C(C)C)CCOC(C)(C)C1)c1cccs1 (stereo not drawn)	CHX counter 8.8, Sm TGR inh inconclusive
Nc1cc(Cl)ccc1N1CCCC1	Sm TGR inh inconclusive
C[C@H](NC(=O)[C@@H]1CCCN1C(=O)[C@@H]1CCCN1C(=O)c1cccc2ccccc12)c1ccccc1	none (no result: LmPK inh, Shiga inhibitor, CHX counter, Sm TGR inh, Giardia FBPA inh)
O=c1[nH]c2cc3c(cc2cc1CN(Cc1cccnc1)Cc1nnnn1Cc1ccco1)OCCO3	Sm TGR inh 14µM, Giardia FBPA inh inconclusive
CC1CCCCN1CC(=O)Nc1ccccc1Sc1ccccc1 (stereo not drawn)	none
CC(/C=C/c1ccccc1F)=N\NC(=O)C(C)C	Shiga inhibitor 42, CHX counter 35
Cc1nn(C)cc1/C=C/C(=O)c1ccc(O)cc1	Shiga inhibitor 39.7, CHX counter 38.0
Cc1cccc(NC(=S)N2CCCCCC2)c1	CHX counter 8.0
O=C(N/N=C/c1c(-c2ccccc2)[nH]c2ccccc12)c1cccnc1	Shiga inhibitor 64.6, CHX counter 26.6
O=C(CSc1nnnn1C1CCCCC1)NCc1ccco1	Sm TGR inh 28µM
Cn1c(SCC(=O)NCCc2ccccc2)nnc1C1CCCCC1	none
O=C(Nc1cccc(F)c1)N1CC=C(n2c(=O)[nH]c3ccccc32)CC1	none
CCCCn1c(N)c(N(CCOC)C(=O)c2cc(-c3ccco3)nc3ccccc23)c(=O)[nH]c1=O	Sm TGR inh 25µM (no result: LmPK inh, Shiga inhibitor, CHX counter, Giardia FBPA inh)
COc1ccc(Br)cc1CNC(=O)c1cc2n(n1)CCCN(Cc1ccc(C)cc1)C2=O	none (no result: LmPK inh, Shiga inhibitor, CHX counter, Giardia FBPA inh)
O=C1C(=O)N(CCCn2ccnc2)C(c2ccccn2)/C1=C(/O)c1ccccc1 (stereo not drawn)	none (no result: TbPYK inhibitor)
CCc1nc(SCC(=O)Nc2sc(C)c(C)c2C(=O)OC)c2ccccc2n1	none (no result: TbPYK inhibitor)
CCOc1ccccc1CN1CCN(Cc2ccc3cc(F)ccc3n2)CC1CCO (stereo not drawn)	Sm TGR inh 35µM
Cc1ccc(CCNC(=O)CS(=O)Cc2nc(-c3cccs3)oc2C)cc1 (stereo not drawn)	Sm TGR inh 8.9µM
O=C(Nc1ccc2c(c1)OCCO2)c1cccc(Cl)c1	CHX counter 44 (no result: Shiga inhibitor)
Cc1ccc(S(=O)(=O)NCCC(=O)Oc2ccc3ccc(=O)oc3c2)cc1	Sm TGR inh 16µM
NC(=O)c1c(NC(=O)c2cc3ccccc3o2)sc2c1CCC2	Shiga inhibitor 72, CHX counter 36
